Experimental findings from PubChem BioAssay (NCI) are described below.

Values joined by “and” are separate entries in the source; they are usually repeats but may differ in a detail not shown here. Identical values can stand only once. This is part of a sample that, as a whole, favours compounds with a hit. Of some 83,000 tested, about 20% had one in any assay.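 Activity criterion: percent growth below 10, measured after cells in 96-well plates were exposed to a single compound concentration for 48 hours.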 Active and inactive are the calls of the source.

Assay in all cases: NCI-60 one-dose screen, 48 h (100 = growth as untreated, 0 = no growth, -100 = all killed)
Conditions in all cases: 10 µM unless noted

The subject of assay [1] is NCI-H226 lung.
Assay [2] has as its system NCI-H322M lung.
The test system of assay [3] is HOP-62 NSCLC.
The test system of assay [4] is NCI-H460 lung.
The subject of assay [5] is HOP-92 NSCLC.
For assay [6], the system named is NCI-H522 lung.
In assay [7] the test system is A549/ATCC NSCLC.
Assay [8] relates to 786-0 renal.
The test system of assay [9] is COLO 205 colon.
For assay [10], the system named is NCI-H23 lung.

For the compound `O=C(O)C1C2C=CC(C2)C1C(=O)O` (stereo unspecified), the growth in assay [1] was 105% (inactive) and 38.6% (inactive) and 91.2% (inactive); in assay [2], 99.3% (inactive) and 38.9% (inactive) and 104% (inactive); in [3], 114% (inactive) and 30.1% (inactive) and 92.8% (inactive); in [4], 104% (inactive) and 13.9% (inactive) and 105% (inactive); in [5], 98.6% (inactive) and 98.2% (inactive); in [6] it was 87.1% (inactive) and 102% (inactive). The growth in assay [7] is 93.5% (inactive) and 13.4% (inactive) and 97.7% (inactive); in assay [8], 105% (inactive) and 28.3% (inactive) and 104% (inactive); in assay [9], 115% (inactive) and 46.9% (inactive) and 118% (inactive).
Consider `COc1ccc(/C(C#N)=C/c2ccccn2)cc1`, for which the growth in assay [10] was 98% (inactive) and 102% (inactive); in assay [1], 95.9% (inactive) and 128% (inactive); in [5], 99.8% (inactive); in assay [6], 98.1% (inactive) and 103% (inactive); in assay [7], 101% (inactive) and 103% (inactive); in [8], 96.7% (inactive) and 73.8% (inactive). The growth in assay [9] is 112% (inactive) and 173% (inactive).
Turning to `Oc1ccccc1/C=N\NC(=S)N/N=C/c1ccccc1O`, the growth in [1] is 68.1% (inactive) and 43.4% (inactive); in assay [3], 48.9% (inactive) and 71.5% (inactive); in assay [4] it was 19.5% (inactive) and 12.5% (inactive); in assay [5], 45.9% (inactive) and 62.4% (inactive); in assay [6], 31% (inactive) and 2.87% (active); in assay [7], 32.4% (inactive). Besides, the growth in [8] was 29% (inactive) and 27.1% (inactive); in assay [9] it was 65.6% (inactive) and 48.7% (inactive).
Consider `O=C(c1ccc(Cl)cc1)C(NCCO)c1ccc(Cl)cc1` (stereo unspecified), for which the growth in assay [1] was 93.2% (inactive) and 106% (inactive); in [2] it was 86.4% (inactive) and 93.6% (inactive); in assay [4] it was 100% (inactive) and 114% (inactive); in assay [5] it was 72.9% (inactive) and 89.4% (inactive); in assay [6] it was 92.8% (inactive) and 89.3% (inactive); in [7] it was 96.8% (inactive) and 93.8% (inactive). In addition, the growth in [8] was 97.8% (inactive) and 93.3% (inactive); in [9] it was 112% (inactive) and 122% (inactive).
As for `CC(=O)c1ccccc1O`, the growth in assay [1] is 102% (inactive) and 81.7% (inactive) and 104% (inactive); in [2], 98.4% (inactive) and 89.7% (inactive) and 98.2% (inactive); in assay [3], 101% (inactive) and 87.7% (inactive) and 103% (inactive); in assay [4], 105% (inactive) and 107% (inactive) and 103% (inactive); in assay [5], 83.7% (inactive) and 103% (inactive); in [7], 104% (inactive) and 81.9% (inactive) and 96.2% (inactive). In addition, the growth was 104% (inactive) and 103% (inactive) and 101% (inactive) in assay [8]; 131% (inactive) and 106% (inactive) and 118% (inactive) in [9].
On to `CCOc1ccc(Nc2c3ccccc3nc3ccccc23)cc1`, for which the growth in [1] was -12.9% (active) and 19.1% (inactive); in assay [2], 99.3% (inactive) and 44.4% (inactive) and 38.3% (inactive); in [4], 93.6% (inactive) and 3.2% (active) and 4.66% (active); in assay [5], 72.2% (inactive) and -5.95% (active) and -4.39% (active); in assay [6], 10.1% (inactive) and 35.9% (inactive); in [7] it was 87.5% (inactive) and 12.3% (inactive) and 21% (inactive). Moreover, the growth was 84.8% (inactive) and 30.1% (inactive) and 43.7% (inactive) in [8]; 103% (inactive) and -11.2% (active) and 24.5% (inactive) in assay [9].
As to `COc1cc(Nc2nc3ccccc3nc2NS(=O)(=O)c2ccc(NC(=O)c3ccc(C)c(OC)c3)cc2)cc(OC)c1`, the growth in [1] is 70.8% (inactive) and 6.54% (active); in assay [3], 44.1% (inactive) and -1.64% (active); in assay [4] it was 44.4% (inactive) and 10.5% (inactive); in [5] it was -26.5% (active); in [6], 40.9% (inactive) and 2.82% (active); in [7] it was 50.2% (inactive) and -9.71% (active). Moreover, the growth in [8] is 69.5% (inactive) and -19.2% (active); in [9], 66% (inactive) and -11.6% (active).
`N/C(=N\N=C\c1ccc2c(c1)OCO2)N/N=C\c1ccc2c(c1)OCO2`: the growth in [1] is 106% (inactive) and 108% (inactive); in assay [2], 108% (inactive) and 101% (inactive); in assay [3], 115% (inactive) and 101% (inactive); in [5] it was 99.8% (inactive); in assay [6], 119% (inactive) and 108% (inactive); in assay [7] it was 107% (inactive) and 108% (inactive). Besides, the growth in [8] is 103% (inactive) and 88.6% (inactive); in assay [9], 108% (inactive) and 94.5% (inactive).
On to `O=C=NC(c1ccccc1)(c1ccccc1)c1ccccc1`, for which the growth in assay [1] is 111% (inactive); in assay [2], 104% (inactive); in assay [3] it was 143% (inactive); in assay [5], 110% (inactive); in assay [6] it was 90.2% (inactive); in assay [7], 107% (inactive). Also, the growth in assay [8] is 95% (inactive); in [9], 101% (inactive).
As to `CCOC(=O)C(C(=O)OCC)C(c1ccccc1)N1CCN(c2ccccc2)CC1` (stereo unspecified), the growth in assay [1] is 112% (inactive) and 96.9% (inactive); in [2], 93.3% (inactive) and 107% (inactive); in assay [3], 116% (inactive) and 105% (inactive); in assay [4] it was 116% (inactive) and 109% (inactive); in [5], 98.1% (inactive) and 86.6% (inactive); in assay [6], 89.7% (inactive) and 88% (inactive). Further, the growth was 99.3% (inactive) and 83.2% (inactive) in assay [7]; 104% (inactive) and 102% (inactive) in [8]; 114% (inactive) and 124% (inactive) in [9].
